# Test results published in PubChem BioAssay (Tox21).
# Values joined by “and” are separate entries in the source; they are usually repeats but may differ in a detail not shown here. Identical values can stand only once. Records with an inconclusive call do not appear. A call without a number means that no potency is given here. Some compounds were tested as several samples or in several runs, with calls that do not always agree. Active and inactive are the calls of the source. Unless noted, calls come from the whole dose curve; as a rule, active = well fitted curve in the direction sought with a large enough effect in the repeat runs; inconclusive = weak or mixed curves; inactive = no such curve, though single readings can be large; an effect the other way counts as inactive or inconclusive.
# Columns and labels:
# [1] = qHTS assay to identify aromatase inhibitors - cell viability counter screen (AID 743084);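 note: cells stimulated with testosterone during compound exposure; nearly all actives have a fitted effect of over 55% in size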; note: potency is the fitted concentration of half-maximal effect
# [2] = qHTS assay to identify small molecule that activate the aryl hydrocarbon receptor (AhR) signaling pathway - cell viability counter screen (AID 743086);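 note: HepG2 liver cells carrying the AhR DRE luciferase reporter; series mostly up to about 70 µM; nearly all actives have a fitted effect of over 45% in size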
# Outline: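 HepG2-AhR-luc (HG2L7.5c1) cells, 4000/well, treated 24 h at 37 C with compound; viability measured as CellTiter-Fluor fluorescence after 30 min in the same wells as the luciferase read.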
# [3] = biological target: Peroxisome proliferator-activated receptor gamma (Homo sapiens) (UniProt P37231); test: qHTS assay to identify small molecule agonists of the peroxisome proliferator-activated receptor gamma (PPARg) signaling pathway (AID 743094; active = well fitted activation curve with a large enough effect in the signal ratio in the repeat runs, not every such curve was filed as active; the % refers to the signal ratio)
# Chain of Peroxisome proliferator-activated receptor gamma (Homo sapiens) (P37231 whole entry, looked up): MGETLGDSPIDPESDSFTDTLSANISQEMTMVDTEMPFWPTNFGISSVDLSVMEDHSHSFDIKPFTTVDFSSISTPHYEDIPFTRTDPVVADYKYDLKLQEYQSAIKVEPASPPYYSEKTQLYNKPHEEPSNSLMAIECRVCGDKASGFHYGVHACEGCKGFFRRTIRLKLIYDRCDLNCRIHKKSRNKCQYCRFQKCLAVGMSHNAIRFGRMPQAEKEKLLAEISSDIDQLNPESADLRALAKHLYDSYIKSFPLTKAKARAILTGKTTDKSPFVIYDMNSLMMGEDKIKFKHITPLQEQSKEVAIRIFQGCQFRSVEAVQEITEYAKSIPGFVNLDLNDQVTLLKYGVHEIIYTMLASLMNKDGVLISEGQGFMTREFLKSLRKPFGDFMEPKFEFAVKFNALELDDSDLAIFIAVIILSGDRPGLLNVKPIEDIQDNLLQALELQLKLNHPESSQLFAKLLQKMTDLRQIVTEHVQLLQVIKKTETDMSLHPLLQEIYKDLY
# Outline: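 Beta-lactamase FRET fluorescence was the read-out after a 1 h room-temperature substrate step, following 17 h compound treatment at 37C of HEK293H cells expressing a UAS-driven bla reporter responsive to PPARg.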
# [4] = biological target: Peroxisome proliferator-activated receptor gamma (Homo sapiens) (UniProt P37231); test: qHTS assay to identify small molecule antagonists of the peroxisome proliferator-activated receptor gamma (PPARg) signaling pathway (AID 743191; calls by dose curve; note: series mostly up to about 63 µM; nearly all actives have a fitted effect of over 30% in size)
# Outline: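 GeneBLAzer PPARg UAS-bla HEK293H cells, 5 h post-plating, exposed to compounds 17 h at 37C. LiveBLAzer B/G FRET substrate added for 1 h at room temperature; beta-lactamase reporter read by fluorescence intensity.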
# [5] = qHTS assay to identify small molecule antagonists of the peroxisome proliferator-activated receptor gamma (PPARg) signaling pathway - cell viability counter screen (AID 743194); note: nearly all actives have a fitted effect of over 55% in size
# Outline: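 Cytotoxicity counter screen in PPARg-bla HEK293H cells, same wells as reporter assay. Compounds plus 50 nM rosiglitazone (final) for 17 h at 37 C, then viability read by CellTiter-Glo luminescence.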
# [6] = qHTS assay for small molecule agonists of the antioxidant response element (ARE) signaling pathway (AID 743202; active = well fitted activation curve with a large enough effect in the signal ratio in the repeat runs, not every such curve was filed as active; the % refers to the signal ratio)
# Outline: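 Agonist mode reporter screen: HepG2 cells with ARE-controlled beta-lactamase are incubated with test compounds for 16 h at 37 C, and beta-lactamase activity is measured as fluorescence of cleaved B/G FRET substrate.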
# [7] = qHTS assay for small molecule agonists of the antioxidant response element (ARE) signaling pathway - cell viability counter screen (AID 743203; calls by dose curve; note: nearly all actives have a fitted effect of over 55% in size)
# Outline: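 HepG2 cells carrying ARE-driven beta-lactamase; 2,000 cells/well; 5 hrs plating; compound pinned from DMSO; 16 hrs 37C/5% CO2; CellTiter-Glo added; 30 min RT; luminescence.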
# [8] = qHTS assay for small molecule activators of the heat shock response signaling pathway - cell viability counter screen (AID 743209); note: nearly all actives have a fitted effect of over 50% in size
# Outline: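 Luminescence from CellTiter-Glo, added after the beta-lactamase FRET read, gave the viability signal. Cells were HSE-bla HeLa treated with DMSO-dissolved compounds for 5 h at 37 C following overnight plating.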
# [9] = qHTS assay for small molecule activators of the heat shock response signaling pathway (AID 743210; active = well fitted activation curve with a large enough effect in the signal ratio in the repeat runs, with a control signal flat, not every such curve was filed as active; the % refers to the signal ratio;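 note: HeLa cells with beta-lactamase reporter driven by heat shock elements; series mostly up to about 63 µM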)
# Outline: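 Quantitative high-throughput format using an engineered HeLa line in which heat shock response elements drive beta-lactamase; after 5 h with compound, cells received a B/G FRET substrate and fluorescence was read.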
# [10] = qHTS assay to identify small molecule agonists of the peroxisome proliferator-activated receptor delta (PPARd) signaling pathway - cell viability counter screen (AID 743211); note: nearly all actives have a fitted effect of over 55% in size; note: potency is the fitted concentration of half-maximal effect
# Outline: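 PPARd-bla HEK293H cells (UAS-beta-lactamase reporter) were treated with compounds for 17 h at 37 C. Viability was then read in the same wells by CellTiter-Glo luminescence after 30 min at room temperature.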
# [11] = biological target: Peroxisome proliferator-activated receptor delta (Homo sapiens) (UniProt Q03181); test: qHTS assay to identify small molecule agonists of the peroxisome proliferator-activated receptor delta (PPARd) signaling pathway (AID 743212; calls by dose curve)
# Chain of Peroxisome proliferator-activated receptor delta (Homo sapiens) (Q03181 whole entry, looked up): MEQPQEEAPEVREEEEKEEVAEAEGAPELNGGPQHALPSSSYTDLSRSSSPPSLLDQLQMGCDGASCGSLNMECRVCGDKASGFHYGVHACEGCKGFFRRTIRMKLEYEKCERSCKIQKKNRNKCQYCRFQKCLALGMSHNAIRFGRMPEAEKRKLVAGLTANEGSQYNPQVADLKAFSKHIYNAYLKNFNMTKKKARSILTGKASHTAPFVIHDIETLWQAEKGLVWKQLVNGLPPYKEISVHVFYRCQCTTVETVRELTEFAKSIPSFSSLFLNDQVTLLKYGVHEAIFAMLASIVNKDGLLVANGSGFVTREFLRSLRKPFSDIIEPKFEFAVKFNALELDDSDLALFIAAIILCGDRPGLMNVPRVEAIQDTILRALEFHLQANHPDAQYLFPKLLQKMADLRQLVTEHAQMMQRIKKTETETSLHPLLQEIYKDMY
# Outline: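 Quantitative high-throughput agonist screen in a HEK293H beta-lactamase reporter line under UAS control. Compounds in DMSO, at 37 C. Fluorescence read after 2 h with FRET substrate at room temperature.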
# [12] = qHTS assay to identify small molecule antagonists of the peroxisome proliferator-activated receptor delta (PPARd) signaling pathway - cell viability counter screen (AID 743213); note: nearly all actives have a fitted effect of over 50% in size
# Outline: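 Same-well viability: cells pre-incubated 5 h, dosed with compound plus 300 nM L165041, kept 17 h at 37 C, FRET substrate 2 h RT, then CellTiter-Glo 30 min RT and luminescence.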
# [13] = biological target: Peroxisome proliferator-activated receptor delta (Homo sapiens) (UniProt Q03181); test: qHTS assay to identify small molecule antagonists of the peroxisome proliferator-activated receptor delta (PPARd) signaling pathway (AID 743215; active = well fitted inhibition curve with a large enough effect in the signal ratio in the repeat runs, not every such curve was filed as active; the % refers to the signal ratio;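 note: cells stimulated with agonist L165041 at 300 nM final during compound exposure; series mostly up to about 62 µM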)
# Outline: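 Read-out is beta-lactamase FRET fluorescence, measured 2 h after substrate addition at room temperature. Beforehand, UAS-bla HEK293H cells carrying the PPARd reporter were exposed to compounds with L165041 at 300 nM final for 17 h at 37 C.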
# [14] = biological target: Bile acid receptor (Homo sapiens) (UniProt Q96RI1); test: qHTS assay to identify small molecule antagonists of the farnesoid-X-receptor (FXR) signaling pathway (AID 743217; active = well fitted inhibition curve with a large enough effect in the signal ratio in the repeat runs, not every such curve was filed as active; the % refers to the signal ratio)
# Chain of Bile acid receptor (Homo sapiens) (Q96RI1 whole entry, looked up): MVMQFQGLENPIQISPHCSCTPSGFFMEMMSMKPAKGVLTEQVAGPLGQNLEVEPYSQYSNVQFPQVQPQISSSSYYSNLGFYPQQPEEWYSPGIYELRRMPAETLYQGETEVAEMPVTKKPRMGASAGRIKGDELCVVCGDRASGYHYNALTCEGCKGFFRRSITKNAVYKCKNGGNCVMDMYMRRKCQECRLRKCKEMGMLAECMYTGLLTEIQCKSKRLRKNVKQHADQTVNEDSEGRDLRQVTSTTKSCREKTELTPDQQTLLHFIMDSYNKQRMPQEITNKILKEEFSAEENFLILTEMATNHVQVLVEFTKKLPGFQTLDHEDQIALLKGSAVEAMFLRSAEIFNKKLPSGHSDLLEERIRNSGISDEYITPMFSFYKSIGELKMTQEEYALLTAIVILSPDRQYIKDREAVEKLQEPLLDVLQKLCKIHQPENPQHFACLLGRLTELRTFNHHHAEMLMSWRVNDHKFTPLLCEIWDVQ
# Outline: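 HEK 293T FXR-UAS-bla, 5000 cells/well; compound + CDCA 50 uM final; 16 h, 37 °C; B/G FRET substrate 2 h RT; fluorescence.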
# [15] = biological target: Bile acid receptor (Homo sapiens) (UniProt Q96RI1); test: qHTS assay to identify small molecule agonists of the farnesoid-X-receptor (FXR) signaling pathway (AID 743220; active = well fitted activation curve with a large enough effect in the signal ratio in the repeat runs, not every such curve was filed as active; the % refers to the signal ratio)
# Outline: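 Beta-lactamase reporter under UAS control in GeneBLAzer FXR HEK 293T cells (5000/well) measured with LiveBLAzer FRET substrate after 2 h at room temperature. Compound exposure lasted 16 h at 37C.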
# [16] = qHTS assay to identify small molecule antagonists of the farnesoid-X-receptor (FXR) signaling pathway - cell viability counter screen (AID 743221; active = well fitted cell-killing curve with a large enough effect in the repeat runs, not every such curve was filed as active; note: nearly all actives have a fitted effect of over 50% in size)
# Outline: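 FXR-UAS-bla HEK 293T cells were treated with test compounds plus chenodeoxycholic acid (50 uM final) for 16 h at 37 C. Cell viability in the same wells was then read as CellTiter-Glo luminescence after 30 min at room temperature.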
# [17] = biological target: Vitamin D3 receptor (Homo sapiens) (UniProt P11473); test: qHTS assay to identify small molecule agonists of the vitamin D receptor (VDR) signaling pathway (AID 743222; calls by dose curve)
# Chain of Vitamin D3 receptor (Homo sapiens) (P11473 whole entry, looked up): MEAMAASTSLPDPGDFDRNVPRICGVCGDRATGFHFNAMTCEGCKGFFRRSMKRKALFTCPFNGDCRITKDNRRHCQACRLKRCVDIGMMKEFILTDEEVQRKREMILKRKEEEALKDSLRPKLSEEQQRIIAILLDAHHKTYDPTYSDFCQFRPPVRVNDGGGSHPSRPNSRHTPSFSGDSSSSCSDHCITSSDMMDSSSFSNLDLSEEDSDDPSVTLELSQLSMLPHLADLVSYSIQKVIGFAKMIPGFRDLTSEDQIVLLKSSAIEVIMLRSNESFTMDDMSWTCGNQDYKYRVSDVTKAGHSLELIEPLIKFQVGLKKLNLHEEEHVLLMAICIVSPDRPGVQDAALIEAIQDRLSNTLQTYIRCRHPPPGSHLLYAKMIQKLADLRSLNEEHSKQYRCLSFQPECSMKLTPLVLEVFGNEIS
# Outline: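 VDR-bla cells, 2,000/well; 4 h preincubation 37C; cpd (DMSO) 16 h; LiveBLAzer B/G substrate 2 h RT; fluorescence intensity read.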
# [18] = biological target: Vitamin D3 receptor (Homo sapiens) (UniProt P11473); test: qHTS assay to identify small molecule antagonists of the vitamin D receptor (VDR) signaling pathway (AID 743223; active = well fitted inhibition curve with a large enough effect in the signal ratio in the repeat runs, not every such curve was filed as active; the % refers to the signal ratio)
# Outline: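 VDR-bla cells were plated, incubated 4 h at 37C, then given compound and 1alpha,25-dihydroxyvitamin D3 (3 nM final). After 16 h at 37C, LiveBLAzer B/G FRET substrate was added for 2 h at room temperature and fluorescence read.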
# [19] = biological target: Aryl hydrocarbon receptor (Homo sapiens) (UniProt P35869); test: qHTS assay to identify small molecule that activate the aryl hydrocarbon receptor (AhR) signaling pathway (AID 743085);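 note: HG2L7.5c1 human HepG2 liver cells with stably integrated DRE-driven firefly reporter; series mostly up to about 70 µM; nearly all actives have a fitted effect of over 15% in size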
# Chain of Aryl hydrocarbon receptor (Homo sapiens) (P35869 whole entry, looked up): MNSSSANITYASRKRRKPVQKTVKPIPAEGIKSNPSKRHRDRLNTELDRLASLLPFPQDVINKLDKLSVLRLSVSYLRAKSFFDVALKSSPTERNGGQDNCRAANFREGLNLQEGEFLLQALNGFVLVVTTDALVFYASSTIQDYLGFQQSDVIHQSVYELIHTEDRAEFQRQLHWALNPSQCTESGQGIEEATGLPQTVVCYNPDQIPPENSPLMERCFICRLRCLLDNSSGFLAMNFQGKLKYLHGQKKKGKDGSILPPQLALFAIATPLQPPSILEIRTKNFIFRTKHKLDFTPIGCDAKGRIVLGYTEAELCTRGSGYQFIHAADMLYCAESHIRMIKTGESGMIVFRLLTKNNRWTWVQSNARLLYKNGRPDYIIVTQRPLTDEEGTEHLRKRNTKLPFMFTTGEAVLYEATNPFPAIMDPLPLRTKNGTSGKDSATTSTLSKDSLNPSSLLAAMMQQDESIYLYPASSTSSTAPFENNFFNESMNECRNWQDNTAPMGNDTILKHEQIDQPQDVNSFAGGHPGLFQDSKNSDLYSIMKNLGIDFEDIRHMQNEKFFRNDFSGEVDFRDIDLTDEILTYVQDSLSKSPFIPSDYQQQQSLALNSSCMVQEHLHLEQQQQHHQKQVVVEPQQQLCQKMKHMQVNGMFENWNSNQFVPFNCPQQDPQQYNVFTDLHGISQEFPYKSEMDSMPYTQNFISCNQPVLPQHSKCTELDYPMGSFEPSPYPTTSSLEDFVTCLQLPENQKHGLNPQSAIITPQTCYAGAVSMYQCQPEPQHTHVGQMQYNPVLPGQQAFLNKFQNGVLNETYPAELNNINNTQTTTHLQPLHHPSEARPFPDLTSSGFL
# Outline: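 HepG2 cells (HG2L7.5c1) stably carrying a firefly luciferase reporter driven by 20 dioxin responsive elements were exposed to compound for 24 h at 37C after a 5 h settling period; luminescence rise (ONE-Glo) indicated activation.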
# [20] = qHTS assay to identify small molecule agonists of the farnesoid-X-receptor (FXR) signaling pathway - cell viability counter screen (AID 743218); note: nearly all actives have a fitted effect of over 45% in size
# Outline: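 HEK 293T FXR-bla cells; 5 h pre-incubation, 16 h compound exposure at 37 C; LiveBLAzer substrate 2 h RT, then CellTiter-Glo 30 min RT, luminescence.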
smiles,measurement,setting,value
N[C@@H](C(=O)N[C@@H]1C(=O)N2C(C(=O)O)=C(Cl)CS[C@H]12)c1ccccc1,Potency,[1],inactive
same,Potency,[2],inactive
same,outcome,[3],inactive
same,"ratio activity, negative = inhibition",[4],6.67% [at 13.2 µM] (inactive)
same,"activity change, negative = cytotoxicity",[5],0.956% [at 13.2 µM] (inactive)
same,activation,[6],-0.175% [at 8.36 µM] (inactive)
same,"viability change, negative = cytotoxic",[7],3.71% [at 8.36 µM] (inactive)
same,"activity change, negative = cytotoxicity",[8],-29.5% [at 13.2 µM] (inactive)
same,activation,[9],-0.803% [at 13.2 µM] (inactive)
same,"activity change, negative = cytotoxicity",[10],12.6% [at 13.2 µM] (inactive)
same,activation,[11],0.732% [at 13.2 µM] (inactive)
same,"viability change, negative = cytotoxic",[12],10.2% [at 13.7 µM] (inactive)
same,"ratio activity, negative = inhibition",[13],0.0649% [at 13.7 µM] (inactive)
same,"activity change, negative = inhibition",[14],-0.0054% [at 13.2 µM] (inactive)
same,activation,[15],0.369% [at 13.2 µM] (inactive)
same,"activity change, negative = cytotoxicity",[16],6.46% [at 13.2 µM] (inactive)
same,activation,[17],4.64% [at 13.4 µM] (inactive)
same,"activity change, negative = inhibition",[18],2.28% [at 6.95 µM] (inactive)
CCC(=O)OC(C)c1ccccc1 (stereo not drawn),Potency,[1],inactive
same,Potency,[19],inactive
same,Potency,[4],inactive
same,outcome,[5],inactive
same,Potency,[6],inactive
same,outcome,[8],inactive
same,outcome,[9],inactive
same,Potency,[10],inactive
same,outcome,[11],inactive
same,Potency,[12],inactive
same,Potency,[13],inactive
same,outcome,[14],inactive
same,Potency,[20],inactive
same,outcome,[15],inactive
same,Potency,[16],inactive
same,outcome,[17],inactive
NS(=O)(=O)c1ccc(C(=O)O)cc1,Potency,[1],inactive
same,Potency,[19],inactive
same,outcome,[3],inactive
same,Potency,[4],inactive
same,outcome,[5],inactive
same,Potency,[6],inactive
same,Potency,[7],inactive
same,outcome,[8],inactive
same,Potency,[10],inactive
same,outcome,[11],inactive
same,Potency,[12],inactive
same,Potency,[13],inactive
same,outcome,[14],inactive
same,outcome,[15],inactive
same,Potency,[16],inactive
Nc1c2c(nc3ccccc13)CCCC2O (stereo not drawn),Potency,[1],inactive
same,Potency,[2],inactive
same,outcome,[3],inactive
same,outcome,[5],inactive
same,Potency,[7],inactive
same,outcome,[8],inactive
same,outcome,[9],inactive
same,Potency,[10],inactive
same,outcome,[11],inactive
same,Potency,[12],inactive
same,Potency,[13],inactive
same,Potency,[20],inactive
same,Potency,[16],inactive
NCCc1cnc[nH]1,Potency,[1],inactive
same,outcome,[5],inactive
same,Potency,[6],inactive
same,outcome,[9],inactive
same,Potency,[10],inactive
same,Potency,[12],inactive
same,Potency,[20],inactive
same,Potency,[16],inactive
COc1ccc(CCN(C)CCCC(C#N)(c2cc(OC)c(OC)c(OC)c2)C(C)C)cc1OC (stereo not drawn),Potency,[19],inactive
same,outcome,[5],inactive
same,Potency,[6],inactive
same,outcome,[8],inactive
same,outcome,[9],inactive
same,Potency,[10],inactive
same,outcome,[11],inactive
same,Potency,[12],inactive
same,Potency,[20],inactive
same,Potency,[16],inactive
same,outcome,[17],inactive
Cc1nc2c([nH]1)c(=O)n(C)c(=O)n2Cc1ccco1,Potency,[1],inactive
same,Potency,[2],inactive
same,outcome,[5],inactive
same,Potency,[6],inactive
same,Potency,[7],inactive
same,outcome,[8],inactive
same,outcome,[9],inactive
same,Potency,[10],inactive
same,Potency,[12],inactive
same,outcome,[14],inactive
same,Potency,[20],inactive
same,outcome,[15],inactive
same,Potency,[16],inactive
same,outcome,[17],inactive
same,outcome,[18],inactive
COC(=O)C1=C(C)NC(C)=C(C(=O)OC)C1c1ccccc1[N+](=O)[O-],Potency,[1],inactive and 54.5 µM (active)
same,outcome,[3],inactive
same,Potency,[4],inactive
same,outcome,[5],inactive
same,Potency,[6],inactive
same,outcome,[8],inactive
same,outcome,[9],inactive
same,Potency,[10],49 µM (active) and inactive
same,outcome,[11],inactive
same,Potency,[12],inactive
same,outcome,[14],inactive
same,outcome,[15],inactive
same,Potency,[16],inactive
same,outcome,[17],inactive
same,outcome,[18],inactive
CC(C)NCCCC1(C(N)=O)c2ccccc2-c2ccccc21,Potency,[4],inactive
same,outcome,[5],inactive
same,Potency,[6],inactive
same,Potency,[7],inactive
same,outcome,[8],inactive
same,outcome,[9],inactive
same,Potency,[10],inactive
same,outcome,[11],inactive
same,Potency,[20],inactive
same,Potency,[16],inactive
same,outcome,[17],inactive
same,outcome,[18],inactive
